Structures can show the parent of a compound that is named as a salt.
How the values were obtained:
Settings in all cases: 20 µM; incubation time: 27 h, anaerobic, 37 °C;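 for the amine columns active = adjusted P below 0.05 in both replicates with a change the same way and a mean fold change under 0.8 or over 1.25; inactive = the rest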
[1] = test system: Clostridium sporogenes DSM 1664; assay: growth (OD595) fold change vs plate DMSO controls (fold change (ratio)); higher = more growth
Summary of the method: (§1)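 Absorbance at 595 nm was read after shaking the anaerobic mGAM cultures, which had grown in 96-well plates for 27 h at 37 °C. After blank subtraction and background correction against 20 µM compound solutions in water, a calibration factor of 5 gave OD values. Growth is the fold change against the median of the plate's DMSO controls. Values are the mean of 2 biological replicates, with fold changes above 1.5 set to NA.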

Escherichia coli IAI1 [2] = assay: as above
Summary of the method: as §1

[3] = test system: Klebsiella aerogenes DSM 30053; assay: as above
Summary of the method: as §1

[4] = test system: Ruminococcus gnavus DSM 108212; assay: as above
Summary of the method: as §1

[5] = test system: Klebsiella aerogenes DSM 30053; assay: fold change of Histamine concentration vs plate DMSO controls (fold change (ratio)); higher = more amine produced, active = hit call of the paper (significant change in both replicates, either direction)
Summary of the method: (§2)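 Extracts of whole anaerobic mGAM cultures were analysed for amines by LC–triple-quadrupole MS with dynamic MRM and external calibration curves, with drift corrected within batch. Four gut strains were grown at 37 °C for 27 h in 80 µL wells with compounds at 20 µM final, sweeteners at 50 µM final. Each value expresses fold change over plate DMSO controls. The average of 2 biological replicates is shown.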

[6] = test system: Clostridium sporogenes DSM 1664; assay: fold change of Tryptamine concentration vs plate DMSO controls (fold change (ratio)); higher = more amine produced, active = hit call of the paper (significant change in both replicates, either direction)
Summary of the method: as §2

[7] = test system: Ruminococcus gnavus DSM 108212; assay: as above
Summary of the method: as §2

Escherichia coli IAI1 [8] = assay: fold change of Putrescine concentration vs plate DMSO controls (fold change (ratio)); higher = more amine produced, active = hit call of the paper (significant change in both replicates, either direction)
Summary of the method: as §2

[9] = test system: Klebsiella aerogenes DSM 30053; assay: as above
Summary of the method: as §2

Escherichia coli IAI1 [10] = assay: fold change of Cadaverine concentration vs plate DMSO controls (fold change (ratio)); higher = more amine produced, active = hit call of the paper (significant change in both replicates, either direction)
Summary of the method: as §2

[11] = test system: Klebsiella aerogenes DSM 30053; assay: as above
Summary of the method: as §2

[12] = test system: Ruminococcus gnavus DSM 108212; assay: fold change of 2-Phenylethylamine concentration vs plate DMSO controls (fold change (ratio)); higher = more amine produced, active = hit call of the paper (significant change in both replicates, either direction)
Summary of the method: as §2

Structure (SMILES)	growth [1]	growth (Escherichia coli IAI1 [2])	growth [3]	growth [4]	fold change of Histamine concentration [5]	fold change of Tryptamine concentration [6]	fold change of Tryptamine concentration [7]	fold change of Putrescine concentration (Escherichia coli IAI1 [8])	fold change of Putrescine concentration [9]	fold change of Cadaverine concentration (Escherichia coli IAI1 [10])	fold change of Cadaverine concentration [11]	fold change of 2-Phenylethylamine concentration [12]
CC(Oc1ccc(Oc2nc3ccc(Cl)cc3o2)cc1)C(=O)O (racemic)	1.06	1.04	1.02	1.01	0.989 (inactive)	1 (inactive)	1 (inactive)	1.03 (inactive)	1.01 (inactive)	0.937 (inactive)	1.02 (inactive)	1.01 (inactive)
Oc1ccc(C(c2ccc(O)cc2)(C(F)(F)F)C(F)(F)F)cc1 [Bisphenol AF]	1.04	1.07	0.956	0.983	1.08 (inactive)	0.718 (inactive)	0.717 (active)	1.01 (inactive)	0.989 (inactive)	1.03 (inactive)	0.99 (inactive)	0.723 (inactive)
C#C[C@]1(O)C=C[C@H]2[C@@H]3CCC4=CC(=O)CC[C@@H]4[C@H]3CC[C@@]21CC [Gestodene]	1.16	1.02	1	0.924	1 (inactive)	1.03 (inactive)	1.01 (inactive)	1.02 (inactive)	0.993 (inactive)	0.995 (inactive)	0.988 (inactive)	0.977 (inactive)
CCc1cnc(C2=NC(C)(C(C)C)C(=O)N2)c(C(=O)O)c1 (stereo not given)	1	1.06	0.985	1.09	1 (inactive)	0.954 (inactive)	1.01 (inactive)	1.03 (inactive)	1.02 (inactive)	0.991 (inactive)	0.993 (inactive)	0.984 (inactive)
CC(C)OC(=O)C(C(=O)OC(C)C)=C1SCCS1	1.07	0.971	1.02	1.08	0.989 (inactive)	0.999 (inactive)	1 (inactive)	1.02 (inactive)	1 (inactive)	0.976 (inactive)	1 (inactive)	0.956 (inactive)
CCNCC(O)c1cccc(O)c1 (stereo not given) [Etilefrine hydrochloride]	0.977	0.971	0.996	0.981	1.05 (inactive)	1.03 (inactive)	0.959 (inactive)	0.997 (inactive)	1.01 (inactive)	0.991 (inactive)	0.987 (inactive)	0.949 (inactive)
Cc1cc(C(C#N)c2ccc(Cl)cc2)c(Cl)cc1NC(=O)c1cc(I)cc(I)c1O (stereo not given) [Closantel]	0.0125	1.08	1.03	0.185	0.981 (inactive)	0.0178 (active)	0.121 (active)	1.19 (inactive)	0.984 (inactive)	1.32 (active)	1.05 (inactive)	0.13 (active)
COP(=O)(NC(C)=O)SC (stereo not given)	1.04	0.98	1.02	1.04	1 (inactive)	1.02 (inactive)	1 (inactive)	1.02 (inactive)	1 (inactive)	1.02 (inactive)	0.997 (inactive)	1 (inactive)
COc1cc(C)c(C(=O)c2c(OC)ccc(Br)c2C)c(OC)c1OC	1.04	1.05	1.04	1.1	0.967 (inactive)	0.978 (inactive)	1.01 (inactive)	1.02 (inactive)	1.02 (inactive)	1.07 (inactive)	1.01 (inactive)	1 (inactive)
CCc1cc(C)cc(CC)c1-c1c(OC(=O)C(C)(C)C)n2n(c1=O)CCOCC2	0.933	1.05	0.985	0.919	0.979 (inactive)	1.11 (inactive)	0.99 (inactive)	1.02 (inactive)	1.01 (inactive)	1.05 (inactive)	0.994 (inactive)	0.985 (inactive)
Cc1cc(C(C#N)c2ccc(Cl)cc2)c(Cl)cc1NC(=O)c1cc(I)cc(I)c1O (stereo not given)	0	0.947	1	0.156	1.07 (inactive)	0.0183 (active)	0.104 (active)	1.07 (inactive)	1.03 (inactive)	1.29 (active)	1.01 (inactive)	0.11 (active)
NC(=O)OCCCc1ccccc1 [Phenprobamate]	0.892	0.995	0.992	0.943	0.97 (inactive)	0.987 (inactive)	0.96 (inactive)	1.34 (inactive)	0.99 (inactive)	0.952 (inactive)	0.984 (inactive)	0.943 (inactive)
COc1ccc(C(CN(C)C)C2(O)CCCCC2)cc1 (stereo not given) [Venlafaxine]	0.902	0.974	0.983	1.1	1.04 (inactive)	0.942 (inactive)	1.01 (inactive)	1.04 (inactive)	1 (inactive)	0.819 (inactive)	0.974 (inactive)	1.06 (inactive)
CO/C=C(/C(=O)OC)c1ccccc1COc1cccc(C(F)(F)F)n1	1.04	1.03	1.05	0.952	0.977 (inactive)	1.02 (inactive)	0.996 (inactive)	1.06 (inactive)	1 (inactive)	1 (inactive)	1 (inactive)	0.98 (inactive)
C[C@]12CC[C@H](O)C[C@H]1CC[C@@H]1[C@@H]2C[C@@H](O)[C@]2(C)[C@@H](C3=CC(=O)OC3)CC[C@]12O [Digoxigenin]	0.957	1.07	1.03	0.974	0.938 (inactive)	1.04 (inactive)	1.12 (inactive)	1.04 (inactive)	0.964 (inactive)	1.01 (inactive)	1.01 (inactive)	1.12 (inactive)
Fc1ccc([C@]2(Cn3cncn3)O[C@H]2c2ccccc2Cl)cc1 (racemic)	0.97	1.01	0.994	1.04	0.991 (inactive)	1.06 (inactive)	0.967 (inactive)	0.935 (inactive)	0.954 (inactive)	1.03 (inactive)	0.982 (inactive)	1.02 (inactive)
O=S(=O)(c1ccc(O)cc1)c1ccc(O)cc1 [Bisphenol S]	1.08	1.02	0.994	1.04	0.949 (inactive)	1.04 (inactive)	0.941 (inactive)	0.883 (inactive)	0.939 (inactive)	0.961 (inactive)	0.998 (inactive)	0.946 (inactive)
COc1ccc(-c2ccccc2)cc1NNC(=O)OC(C)C	1.14	0.997	1	1.12	0.998 (inactive)	0.997 (inactive)	0.968 (inactive)	0.991 (inactive)	1 (inactive)	1.03 (inactive)	0.984 (inactive)	0.922 (inactive)
COC(=O)NC(=S)Nc1ccccc1NC(=S)NC(=O)OC	1.11	1.02	0.97	0.994	0.974 (inactive)	1.02 (inactive)	0.971 (inactive)	0.954 (inactive)	0.972 (inactive)	0.974 (inactive)	1.01 (inactive)	0.936 (inactive)
C[C@@H]1CN([C@H]2CC[C@](C#N)(c3ccc(F)cc3)CC2)CC[C@]1(C(=O)O)c1ccccc1 [Levocabastine hydrochloride]	1.17	1.09	1.02	1.07	1.03 (inactive)	1.04 (inactive)	1 (inactive)	1.02 (inactive)	1 (inactive)	0.916 (inactive)	0.999 (inactive)	0.949 (inactive)
CC[C@@H](C(N)=O)N1CCCC1=O [Levetiracetam]	1.02	1.01	1.08	0.829	0.827 (inactive)	1.06 (inactive)	1.07 (inactive)	1.06 (inactive)	0.951 (inactive)	1.02 (inactive)	1.05 (inactive)	1.07 (inactive)
O=C1C=C(N(Cc2ccc(Cl)nc2)CC(F)F)CO1	0.968	1.01	0.997	0.923	1.02 (inactive)	1.15 (inactive)	1.1 (inactive)	0.94 (inactive)	1 (inactive)	0.933 (inactive)	1.01 (inactive)	1.15 (inactive)
Cc1ccc(/N=C/N(C)/C=N/c2ccc(C)cc2C)c(C)c1	0.953	1.05	1.03	1.06	1.03 (inactive)	0.98 (inactive)	0.939 (inactive)	0.981 (inactive)	1.01 (inactive)	1.01 (inactive)	0.991 (inactive)	0.926 (inactive)
Nc1nc(N)nc(N)n1 [Melamine]	0.88	0.99	0.966	1.11	0.958 (inactive)	1.05 (inactive)	1.01 (inactive)	0.988 (inactive)	0.956 (inactive)	0.95 (inactive)	1.01 (inactive)	1.05 (inactive)
CC[C@H]1CCC[C@H](O[C@H]2CC[C@H](N(C)C)[C@@H](C)O2)[C@@H](C)C(=O)C2=C[C@@H]3[C@@H](C=C(C)[C@@H]4C[C@@H](O[C@@H]5O[C@@H](C)[C@H](OC)[C@@H](OC)[C@H]5OC)C[C@@H]34)[C@@H]2CC(=O)O1.CC[C@H]1CCC[C@H](O[C@H]2CC[C@H](N(C)C)[C@@H](C)O2)[C@@H](C)C(=O)C2=C[C@H]3[C@@H]4C[C@H](O[C@@H]5O[C@@H](C)[C@H](OC)[C@@H](OC)[C@H]5OC)C[C@H]4C=C[C@H]3C2CC(=O)O1	1.03	0.983	1.01	0.919	0.93 (inactive)	0.96 (inactive)	0.984 (inactive)	1.02 (inactive)	0.991 (inactive)	1.01 (inactive)	0.992 (inactive)	0.982 (inactive)

Source: the supplement of paper PMC12494721
